From PubChem BioAssay (Tox21)
Results filed as inconclusive are left out. Entries that show only a call come without a potency. Values without a mark were called inactive. Active and inactive are the calls of the source. Calls follow the shape of the dose curve; as a rule, active = well fitted cell-killing curve with a large enough effect in the repeat runs; inconclusive = weak or mixed curves, or effect the other way; inactive = no such curve, though single readings can be large or run the other way.

experiment: Caspase-3/7 induction in CHO-K1 cells by small molecules, qHTS cell viability counter screen (AID 1346979); details: CellTiter-Fluor fluorescence, 17 h; series mostly up to 92.4 µM; also: nearly all actives have a fitted effect of over 35% in size
Description: National Center for Advancing Translational Sciences [NCATS]
NIH Chemical Genomics Center [NCGC]
U.S. Environmental Protection Agency [EPA]
National Institutes of Environmental Health Sciences [NIEHS]
National Toxicology Program [NTP]
U.S. Food and Drug Administration [FDA]
Apoptosis is a process of programmed cell death and plays a central role in the development of multicellular organisms. It is a highly regulated process and induces cell death by activating caspases, which are the members of cysteine aspartic acid-specific protease (caspase) family. Caspases involved in apoptosis are classified by their mechanism of action as initiator caspases (caspase-2, -8, -9 and -10) and executioner caspases (caspase-3, -6, and -7). Inhibition of apoptosis results in number of cancers, autoimmune diseases, inflammatory diseases and viral infection. To identify small molecule compounds that induce apoptosis, a homogeneous, luminescent Caspase-Glo 3/7 assay was used. Wild type CHO-K1 cells were used to screen Tox21 libraries for identifying caspase-3/7 activity inducers. Also cytotoxicity of the compounds was tested in parallel by measuring the cell viability using CellTiter-Fluor assay system in the same wells.
Tox21 Assay Protocol Summary:
CHO-K1 cells were dispensed at 1,500 per well in 5uL of culture medium into white solid bottom 1536-well plates (Corning Life Sciences, Corning, NY) using a Multidrop Combi (Thermo Scientific, Waltham, MA) dispenser. The assay plates were incubated at 37 C and 5% CO2 for 5hr, and then 23nL of compounds dissolved in DMSO and positive control were transferred using a Pintool station (Wako, San Diego, CA). The assay plates were incubated at 37C and 5% CO2 for 17hr. For cytotoxicity read, after 16hr incubation at 37C, 1uL CellTiter-Fluor reagent (Promega Corporation, Madison, WI) was added to each well of the assay plates using Flying Reagent Dispenser (FRD, Aurora Discovery, San Diego, CA). After 1hr incubation at 37C and 5% CO2, the fluorescence signal was quantified using a ViewLux plate reader (PerkinElmer, Shelton, CT).
Potency is read from the fitted curve at half-maximal effect.

| SMILES | Potency | activity change, negative = cytotoxicity |
| --- | --- | --- |
| CC/C=C(\C)C=O | inactive |  |
| CC/C=C\C/C=C\C/C=C\CCCCCCCC(=O)OC | 61.1 µM (active) |  |
| Oc1ccc(C2(c3ccc(O)c(C4CCCCC4)c3)CCCCC2)cc1C1CCCCC1 | 13.7 µM (active) |  |
| Cc1ccc(Cl)c(N)c1Cl | inactive |  |
| C/C(=C\c1ccc(C(=O)O)cc1)c1ccc2c(c1)C(C)(C)CCC2(C)C | inactive |  |
| O=C1C=CC(=O)N1c1cccc(N2C(=O)C=CC2=O)c1 | 5.45 µM (active) |  |
| C=CC(=O)OCCOC1C2CCC1C1CC=CC12 (stereo not given) |  | 4.17% [at 19 µM] |
| O=[N+]([O-])c1ccc(CO)cc1 | inactive |  |
| CCc1cccc(C)c1N(C(=O)C(=O)O)C(C)COC (stereo not given) | inactive |  |
| CCCCNc1ccc(NCCCC)c2c1C(=O)c1ccccc1C2=O | 13 µM (active) |  |
| CCOC(=O)C1=NN(c2ccc(Cl)cc2Cl)C(C)(C(=O)OCC)C1 (stereo not given) | inactive |  |
| Cc1ccc(N=Nc2c(O)ccc3ccccc23)c(C)c1 | 7.5 µM (active) |  |
| Nc1ccc(Oc2cccc(Oc3ccc(N)cc3)c2)cc1 | inactive |  |
| CCn1c2ccccc2c2ccccc21 | inactive |  |
| COc1ccc(OC)c(N=Nc2c(O)ccc3ccccc23)c1 | 21.7 µM (active) |  |
| Nc1cc([N+](=O)[O-])ccc1Cl | inactive |  |
| CC(C=O)c1ccccc1 (stereo not given) | inactive |  |
| Cc1ccc(C=O)cc1 | inactive |  |
| O=C(Nc1ccccc1)c1cc(Cl)ccc1O | 17.2 µM (active) |  |
| CCC(=O)OC/C=C(\C)CCC=C(C)C | inactive |  |

| SMILES | Potency | activity change, negative = cytotoxicity |
| --- | --- | --- |
| Cc1ccc2n[nH]nc2c1 | inactive |  |
| O=C1CCC/C=C\CCCCCCCCCC1 | inactive |  |
| CCNc1nc(NC(C)(C)C)nc(OC)n1 | inactive |  |
| CC(Cc1ccc(O)c(O)c1)C(C)Cc1ccc(O)c(O)c1 (stereo not given) | 54.5 µM (active) |  |
| CCCCCCCCOC(=O)c1cc(O)c(O)c(O)c1 | 1.09 µM (active) |  |
| CCOC(=O)[C@H](O)[C@@H](O)C(=O)OCC | inactive |  |
| CCCCCCCCSCc1cc(C)c(O)c(CSCCCCCCCC)c1 | 68.6 µM (active) |  |
| O=C(c1ccccc1)c1ccc(Cl)cc1 | 61.1 µM (active) |  |
| O=C(CCN1CCC(c2ccccc2)C1)c1ccc2c(c1)OCCO2 (stereo not given) | 26.6 µM (active) |  |
| O=C1Cc2ccccc2C1 | 68.6 µM (active) |  |
| c1ccc(C[P+](c2ccccc2)(c2ccccc2)c2ccccc2)cc1 | 61.1 µM (active) |  |
| CC(C)(c1ccc(Oc2ccc(N)cc2)cc1)c1ccc(Oc2ccc(N)cc2)cc1 | 48.6 µM (active) |  |
| NCc1ccco1 | inactive |  |
| [Cl][Dy]([Cl])[Cl] | inactive |  |
| CN(C)CCOc1ccc(/C(=C(/CCCl)c2ccccc2)c2ccccc2)cc1 | 51 µM (active) |  |
| SC1CCCCC1 | inactive |  |
| CCCCCCCC/C=C\CCCCCCCC(=O)N(CCO)CCO | 68.3 µM (active) |  |
| O=C1OC2(c3ccccc31)c1ccc(O)c(Br)c1Oc1c2ccc(O)c1Br | 27.3 µM (active) |  |
| COc1cc(OC)nc(NC(=O)NS(=O)(=O)Nc2ccccc2C(=O)N(C)C)n1 | inactive |  |
| Nc1ccc(Cl)c([N+](=O)[O-])c1 | 54.5 µM (active) |  |
